# S2 tox: viability counter-screen for ATXN expression inhibitors; S2 cells (HEK-293 line with an ATXN2-luciferase reporter) viability, CellTiter-Fluor protease fluorescence, 24 h; Potency, µM (series often up to 56.7 µM), most hits filed as cytotoxic; 400,000 compounds, 0.49% hits; further: nearly all actives have a fitted effect of over 40% in size
# ALOX12 inh: ALOX12 (human) lipoxygenase inhibition. P18054. purified 12hLO, xylenol orange hydroperoxide absorbance. 580,000 compounds, 1.1% hits. Potency, µM (highest dose often 108 µM), inactives show at the top dose activity change, negative = inhibition, hits mostly inhibitors; further: on the % scale 0 is the no-effect control and ±100 the full control effect
# Target sequence (P18054 whole entry, looked up): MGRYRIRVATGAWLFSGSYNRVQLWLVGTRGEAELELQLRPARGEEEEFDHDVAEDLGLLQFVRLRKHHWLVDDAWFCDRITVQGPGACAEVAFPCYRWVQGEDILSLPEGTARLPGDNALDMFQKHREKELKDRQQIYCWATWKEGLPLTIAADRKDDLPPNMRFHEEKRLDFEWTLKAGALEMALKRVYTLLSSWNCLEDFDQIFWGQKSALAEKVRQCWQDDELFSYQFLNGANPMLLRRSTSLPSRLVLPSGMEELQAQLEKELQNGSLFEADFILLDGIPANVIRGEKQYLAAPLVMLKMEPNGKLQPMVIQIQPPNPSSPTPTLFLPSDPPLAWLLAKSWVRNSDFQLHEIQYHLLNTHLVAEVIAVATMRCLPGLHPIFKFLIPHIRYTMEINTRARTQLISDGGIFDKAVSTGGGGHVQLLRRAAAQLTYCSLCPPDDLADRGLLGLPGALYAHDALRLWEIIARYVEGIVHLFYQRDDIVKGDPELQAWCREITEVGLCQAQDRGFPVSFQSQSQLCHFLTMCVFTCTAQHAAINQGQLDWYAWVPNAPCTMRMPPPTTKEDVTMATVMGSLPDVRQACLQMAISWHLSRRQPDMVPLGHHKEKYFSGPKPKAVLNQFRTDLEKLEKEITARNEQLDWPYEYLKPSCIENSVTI
#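 Hydroperoxide product was detected by ferrous iron/xylenol orange as the 573 to 405 nm absorbance ratio. Arachidonic acid at 40 uM (final) was turned over for 30 min at room temperature by 150 nM human 12hLO, pH 7.0 Hepes buffer, after 15 min compound preincubation.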
# TGFb SMAD3 inh: blocks TGF-b signaling | HepG2 CAGA-GFP TGF-b/SMAD3 reporter, GFP fluorescence, 18 h; TGF-beta stimulated, 500 pg/mL final | Potency, µM (highest dose often 46.1 µM), inactives show top-dose activity, negative = inhibition, actives largely listed as inhibitors | 410,000 compounds, 1.2% hits; further: on the % scale 0 is the no-effect control and ±100 the full control effect; nearly all actives have a fitted effect of over 65% in size
#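 Inhibition was scored as loss of TGF-beta-induced (500 pg/mL final, 18 hours, 37 degrees C) GFP in HEPG2 cells carrying a CAGA-GFP reporter, in DMEM with 1% FBS. Well GFP was summed per cell; Activity was normalised to unstimulated and stimulated DMSO wells, then concentration-response fitting.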
# ATXN2 expr inh: inhibitors of ATXN2 expression | HEK-293 ATXN2-luciferase reporter, luminescence, 24 h | 360,000 compounds, 0.72% hits | AID 1745845 | Potency, µM (doses to about 57 µM), for the others: at the top dose activity change, negative = inhibition, hits mostly inhibitors; further: on the % scale 0 is the no-effect control and ±100 the full control effect; nearly all actives have a fitted effect of over 55% in size
#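 ATXN2-luciferase reporter cells (luciferase flanked by upstream and downstream ATXN2 gene portions) were treated 24 h at 37 °C with compounds at up to 57 uM. SteadyGlo luminescence gave expression; GF-AFC fluorescence gave viability.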
# HepG2 tox-1: counter-screen for TGF-b inhibitors: cytotoxicity in HepG2 cells; HepG2 CAGA-GFP viability, ATP luminescence, 18 h; Potency, µM (top dose mostly 46.1 µM), for the others: at the highest dose activity change, negative = cytotoxicity, most hits filed as cytotoxic; 410,000 compounds, 0.76% hits; AID 588856
#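 HepG2 CAGA-GFP cells (1000/well, DMEM with 1% FBS) received compound, then TGF-beta at 500 pg/mL final, and were incubated 18 hours at 37 degrees C. Viability was read by CellTiter-Glo luminescence. Media-only wells were set as complete cell-killing and DMSO as no toxicity.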
# TGFb confirm: confirmation of TGF-b signaling inhibitors in HepG2 reporter cells. shares compounds with TGFb SMAD3 inh. HepG2 CAGA-GFP TGF-b reporter, GFP fluorescence, 18 h; cells stimulated with TGF-beta, 500 pg/mL. 1,600 compounds, 63% hits. Potency, µM (top dose mostly 46.1 µM), for inactives: top-dose activity, negative = inhibition, actives largely listed as inhibitors; further: on the % scale 0 is the no-effect control and ±100 the full control effect; nearly all actives have a fitted effect of over 65% in size
# HepG2 tox-2: toxic to HepG2 cells in TGF-b counterscreen; shares compounds with TGFb SMAD3 inh; HepG2 CAGA-GFP viability, ATP luminescence, 18 h; cells stimulated with TGF-beta, 500 pg/mL; Potency, µM (doses to about 46.1 µM), for inactives: at the top dose activity, negative = cytotoxicity, most hits filed as inhibitors; 1,600 compounds, 27% hits; further: on the % scale 0 is the no-effect control and ±100 the full control effect; nearly all actives have a fitted effect of over 70% in size
# TGFb CCL64 inh: TGF-b inhibition, CCL64 orthogonal assay | shares compounds with TGFb SMAD3 inh | CCL64 CAGA-GFP reporter, TGF-b stimulated, GFP fluorescence, 18 h | Potency, µM (doses to about 46.1 µM), for inactives: at the highest dose activity, negative = inhibition, most hits filed as inhibitors | 1,600 compounds, 41% hits; further: nearly all actives have a fitted effect of over 65% in size
# TGFb COP inh: TGF-b inhibition validated with COP promoter | HepG2 COP-GFP TGF-b reporter, GFP fluorescence, 18 h; cells stimulated by added recombinant TGF-beta | shares compounds with TGFb SMAD3 inh | AID 720537 | Potency, µM (doses to about 46.1 µM), inactives show at the top dose activity, negative = inhibition, actives largely listed as inhibitors | 1,600 compounds, 3% hits; further: nearly all actives have a fitted effect of over 70% in size
# Starred values were filed as active, the others as inactive; i = inactive; ? = inconclusive; . = not tested or not shown; [ ] = dose if it differs, or a comment. Rows were chosen to be rich in hits. Some 2.7% of all compounds tested hit in one or more screens of this group. The call rests on the fitted dose curve; in most records, active means well fitted curve in the direction sought with a large enough effect; inconclusive means small, poorly fitted or top-dose-only effect, or another doubt; inactive means no such curve, though single readings can be large; an effect the other way counts as inactive or inconclusive. Potency means the concentration at half of the fitted maximal effect.
SMILES,S2 tox,ALOX12 inh,TGFb SMAD3 inh,ATXN2 expr inh,HepG2 tox-1,TGFb confirm,HepG2 tox-2,TGFb CCL64 inh,TGFb COP inh
CCOC(=O)c1cc(NC/C=C/c2ccccc2)ccc1N1CCOCC1,.,-18.1%,.,.,.,.,.,.,.
Cc1ccc(C(c2c(NC(=O)c3ccco3)sc(C)c2C)N2CCOCC2)cc1 (centres undefined),i,?,-1.6%,.,-8.6%,.,.,.,.
COCCn1c(C)cnc1CC1CCN(S(=O)(=O)c2cccc(OC)c2)C1 (centres undefined),.,-5.6%,.,.,.,.,.,.,.
COc1ccc(NC(=O)C(C)(C)Oc2ccc(Cl)cc2)cn1,?,?,9.0%,5.2%,1.9%,.,.,.,.
CCOc1ccccc1-n1c(CNc2ccc(F)cc2)nnc1SCC(=O)NCc1ccco1,?,451.8%,8.91µM*,0.1%,2.3%,?,-2.1%,0.2%,3.5%
CCOc1ccc(CCN2C(=S)N([C@@H](Cc3ccc(O)cc3)CN3CCC[C@@H]3CN3C(=S)NC[C@@H]3CC(C)C)C[C@@H]2Cc2ccccc2)cc1,?,?,?,0.0%,-9.6%,?,-3.2%,?,14.9%
CCOc1cc(C2C(C(=O)c3ccco3)=C(O)C(=O)N2c2cc(C)on2)ccc1O (centres undefined),.,-18.0%,.,.,.,.,.,.,.
O=C1Cc2c([nH]c3ccc(Br)cc23)-c2ccccc2N1,?,?,2.82µM*,58.7%,-9.2%,0.92µM*,3.66µM*,2.91µM*,27.9%
COc1ccc(CC2C(=O)NC(C)C(=O)N(C)C3Cc4ccc(cc4)Oc4cc(ccc4O)CC(C(=O)NC(C)C(=O)NC(C)C(=O)N2C)N(C)C3=O)cc1 (centres undefined),0.0597µM*,-24.2%,-106.7%,0.238µM*,10.9%,0.0184µM*,0.206µM*,0.0206µM*,-7.9%
CCO[C@H]1OC(C(=O)Nc2ccccc2)=C[C@@H](c2ccc(C(F)(F)F)cc2)[C@@H]1CCCO,?,-5.0%,14.1µM*,?,-19.4%,?,-29.4%,?,25.0%
CCn1c(-n2nc(C)cc2C)nc2c1c(=O)n(Cc1c(F)cccc1Cl)c(=O)n2C,.,6.4%,.,.,.,.,.,.,.
O=c1[nH]c2ccccc2n1CCCN1CCCCC1,i,-21.8%,7.6%,0.1%[11.3 µM],0.2%,.,.,.,.
COc1ccc(-c2cc3ccccc3oc2=O)cc1NC(=O)c1ccc([N+](=O)[O-])o1,?,-16.0%,6.31µM*,8.6%,-19.3%,1.84µM*,?,-27.2%,-1.7%
Nc1nccnc1C(=O)NCc1cc(Br)ccc1F,.,-35.8%,.,.,.,.,.,.,.
Cc1ccc(N2CCN(C(=O)c3ccccc3)CC2)c(C)c1,i,-20.1%,10µM*,-25.5%,-31.3%,?,6.6%,18.4µM*,14.8%
COC(=O)c1ccccc1NC1=C/C(=N\S(=O)(=O)c2cccs2)c2ccccc2C1=O,7.08µM*,-1.1%,?,3.98µM*,-23.4%,7.31µM*,14.6µM*,3.26µM*,16.4µM*
O=C(Nc1cccc(Cl)c1)c1ccc(F)c(S(=O)(=O)NCc2cccs2)c1,i,-15.9%,10µM*,?,-31.1%,?,?,?,10.6%
